Assay outcomes deposited in PubChem by National Center for Advancing Translational Sciences (NCATS).
Most compounds without a hit are left out; they make up all but 11% or so of the library.
Vaccinia Venus = qHTS for Stage-Specific Inhibitors of Vaccinia Orthopoxvirus: Venus Reporter Primary qHTS; hit rate 0.46% among 330,000; Potency, µM (titrated, usually from 36.5 µM), usual class: inhibitors; AID 720580, 2013; Vaccinia virus Venus reporter expression, fluorescence; calls by dose curve; tested in A549 cells; also: nearly all actives have a fitted effect of over 30% in size
VACV mCherry inh = qHTS for Stage-Specific Inhibitors of Vaccinia Orthopoxvirus: mCherry Reporter Primary qHTS. hit rate 0.63% among 310,000. AID 720579, 2013. Potency, µM (titrated, usually from 36.5 µM), most hits filed as inhibitors. Vaccinia virus mCherry reporter infection, fluorescence; calls by dose curve; tested in A549 cells; also: nearly all actives have a fitted effect of over 35% in size
Pf growth 48h = Primary qHTS for delayed death inhibitors of the malarial parasite plastid, 48 hour incubation; P. falciparum luciferase growth in erythrocytes, 48 h; Potency, µM (series often up to 28.7 µM), hits mostly inhibitors; hit rate 5.9% among 310,000; AID 504832, 2011
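Luciferase-expressing parasites in RBCs, 2% Hct / 0.1% parasitemia final; RPMI 1640 + 0.5% Albumax; 37 C, 5% CO2, one generation; luminescence read-out, lower signal = inhibition.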
Pf growth 96h = Primary qHTS for delayed death inhibitors of the malarial parasite plastid, 96 hour incubation; P. falciparum luciferase reporter growth, 96 h; Potency, µM (doses to about 28.7 µM), hits mostly inhibitors; hit rate 6.9% among 320,000; AID 504834, 2011
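P. falciparum expressing integrated firefly luciferase, in erythrocytes at 2% hematocrit, 0.05% parasitemia, incubated with compounds 96 h at 37 C, 5% CO2. Growth inhibition read as loss of luminescence; two-generation exposure targets delayed-death apicoplast inhibitors.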
HCV inh = qHTS Assay for Inhibitors of Hepatitis C Virus (HCV) | Huh7.5.1 HCVcc-Cre infection, luciferase reporter, 44 h | Potency, µM (highest dose often 41.8 µM), actives largely listed as inhibitors | hit rate 3.4% among 340,000
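Seed cells (1,000/well) for 4 h; treat with compound and infect with HCVcc-Cre, moi about 0.5. Incubate 44 h, then detect luciferase activity.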
NS1 function inh = qHTS Assay for Inhibitors of Influenza NS1 Protein Function. hit rate 0.4% among 270,000. Potency, µM (top dose mostly 46.1 µM). AID 2326, 2010; calls by dose curve; also: actives are rising curves; nearly all actives have a fitted effect of over 50% in size
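Read-out: OD600 growth recovery of NS1-expressing budding yeast. Cells grown overnight at 30C in -URA glucose medium, washed, resuspended and diluted 1:100 in 2% galactose assay medium, pH 6.0. Same strain lacking NS1 served as positive control.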
A number is an active result; - = inactive; ? = inconclusive; . = no result given; [ ] = remark or other dose. Unless noted, calls follow the shape of the dose curve; as a rule, active = well fitted inhibition curve with a large enough effect; inconclusive = small, poorly fitted or top-dose-only effect, or another doubt; inactive = no such curve, though single readings can be large or run the other way.

SMILES	Vaccinia Venus	VACV mCherry inh	Pf growth 48h	Pf growth 96h	HCV inh	NS1 function inh
CCc1ccc(NC(=O)C2CC(=O)N(C(C)C)C2)cc1 (configuration not stated)	.	.	-	?	-	-
CC1(C)Cc2c(c(N3CCOCC3)nc3snc(Br)c23)CO1	.	.	0.52µM	0.66µM	?	-
CCOC(=O)c1ccc(NC(=O)c2nc[nH]c2C(=O)N2CCN(C(=O)OC(C)(C)C)CC2)cc1	.	.	13µM	?	.	-
Cn1c(=S)oc2ccccc21	-[7.34 µM]	-[7.34 µM]	-	-	-	-
Cc1cc(=O)[nH]c(N=N/C(=N/Nc2ccc(O)cc2)c2ccccc2)n1	-	-[1.46 µM]	?	.	-	-
COc1ccc(/C=C2/C(=O)N=C(N)N2C)cc1OC	-	-	-	11.7µM	-	-
CCOC(=O)Cn1c(=O)oc2cc(S(=O)(=O)NCc3cccs3)ccc21	-	-	.	13µM	-	-
Cc1cccc(C(=O)N2CCC(=O)N(C(COCc3ccccc3)Cc3ccccc3)CC2)c1 (configuration not stated)	-	-	-	13.1µM	-	-
CCN(CC)C(=O)c1nn(Cc2ccccc2)c(=O)c2ccccc12	.	.	-	?	-	-
O=S(=O)(c1ccc(NC(=S)N/N=C/c2ccc(Oc3ccccc3)cc2)cc1)N1CCOCC1	-	-	-	-	-	-
S=C(NCCc1ccccc1)NCC(c1ccco1)N1CCCCC1 (configuration not stated)	-	-	?	2.6µM	-	-
Cc1ccc(-n2nc(C)c(NC(=O)CCl)c2C)cc1	?	?	3.7µM	-	?	-
Cc1c(NC(=O)c2ccco2)cccc1C(=O)NN1C(=O)c2ccccc2C1=O	-	-	-	14.7µM	-	.
O=C(O)c1sccc1SCc1ccc(Cl)c(Cl)c1	.	.	-	-	-	-
Cc1cccc(C)c1OCC(O)CNS(=O)(=O)c1ccccc1C(=O)N1CCCCC1 (configuration not stated)	.	.	?	11.7µM	?	-
COc1ccc(N2CCN(C(c3cccs3)c3nnnn3C3CCCC3)CC2)cc1 (configuration not stated)	-	-	?	.	-	-
CCn1cc(Cl)c(C(=O)Nc2ccccc2C(N)=O)n1	-	-	-	13.1µM	-	.
COc1cc(-c2nc(-c3ccccc3)c(-c3cccs3)[nH]2)cc(OC)c1OC	.	.	?	.	22µM	?
C/C(=N\NC(=O)c1cc(C2CC2)nc2ccccc12)c1ccc(O)cc1O	-	?	?	-	6.3µM	-
CCOC(=O)c1c(NC(=O)COc2ccc(Cl)cc2C)sc2c1CCCCC2	-	-	.	.	.	.
O=C1S/C(=C\c2ccc(N3CCOCC3)o2)C(=O)N1Cc1c(F)cccc1Cl	-	-	?	11.7µM	?	-
COc1cccc(CNC(=O)c2cc(S(=O)(=O)N3CCCCCC3)cn2C)c1	-	-	.	.	.	.
CC(C)n1cc(/C=N/NC(=O)COc2cccc3cccnc23)c2ccccc21	?	?	?	8.28µM	?	-
Cc1ccccc1NC(=O)CSc1ccc(-c2ccc(-n3cccn3)cc2)nn1	-	-	-	-	-	.
COc1cc(-c2noc(C)c2-c2ccc3[nH]ccc3c2)cc(OC)c1OC	?	-	?	10µM	?	-
SMILES	Vaccinia Venus	VACV mCherry inh	Pf growth 48h	Pf growth 96h	HCV inh	NS1 function inh
CC1(C)Cc2cccc(OCC(=O)N3CCN(c4cccc(C(F)(F)F)c4)CC3)c2O1	-	-	?	?	?	.
COc1ccc(N2CSC3=C(C#N)C(c4cc(OC)c(OC)cc4OC)CC(=O)N3C2)c(OC)c1 (configuration not stated)	-	-	.	-	-	-
COc1ccc(-c2csc3ncnc(N4CCN(S(=O)(=O)c5ccc(C(C)=O)cc5)CC4)c23)cc1	-	?	1.7µM	2.3µM	?	.
Cc1ccc(S(=O)(=O)Nc2cc(C(F)(F)F)ccc2N2CCOCC2)c(C)c1	-	-	?	12µM	-	-
COc1ccc(-c2cnnc(N/N=C/c3ccc(C)o3)n2)cc1	-	-	?	4.1µM	-	-
CCOc1cccc(C(=O)N2CCCCC2c2cccnc2)c1 (configuration not stated)	.	.	9.28µM	-	-	-
O=C(N/N=C/C=C/c1ccco1)c1cnccn1	-[7.34 µM]	-[7.34 µM]	?	?	-	-
COc1ccc2c(c1)CC/C(=C\C=C\c1ccccc1OC)C2=O	.	.	-	?	?	-
Cc1cc(C(=O)NCc2ccc3c(c2)OCO3)n(-c2ccccc2)n1	-	-	.	?	-	?
COc1cc2c(cc1OC)C(c1ccc(-c3cc(Cl)ccc3Cl)o1)=NCC2	-	-	.	-	?	-
C(=Nc1cccnc1)c1ccnc2ccccc12	-	-	.	.	.	.
O=C(O)C(Cc1ccc(F)cc1)c1ccccc1 (configuration not stated)	.	.	-	3.29µM	-	-
CC(=O)n1cc(N(C(=O)CCl)c2ccc(C)cc2)c2ccccc21	-	-	?	?	1.6µM	-
CC(C)c1cc(CN2CCN(CCC#N)CC2)cc(C(C)C)c1O	-	-	2.3µM	?	-	-
O=C(CSc1nc2ccccc2c(=O)n1Cc1ccco1)NCCN1C(=O)CSC1=O	-	-	-	?	10µM	-
COCCNc1nnc(SC(C)C(=O)Nc2ccc(-c3nc4ccc(C)cc4s3)cc2)s1 (configuration not stated)	?	?	-	?	6.31µM	-
Cc1ccc(N2CCN(C(=O)c3ccccc3)CC2)c(C)c1	-	-	?	?	-	-
Cc1ccc2[nH]c(=O)c(-c3noc(CC(C)C)n3)cc2c1	.	.	9.3µM	5.2µM	-	-
COc1ccc2cc(Br)ccc2c1CC(=O)NC(C)C	-	-	-	-	-	-
O=C(NCc1cccs1)c1cc(-c2ccccc2)nc2ccccc12	-	-	-	?	?	-
COc1cc2cc(C(c3nnnn3C(C)(C)C)N3CCc4ccccc43)c(=O)[nH]c2cc1OC (configuration not stated)	-	-	?	?	-	-
CC1Cn2c(nc3c2c(=O)[nH]c(=O)n3C)O1 (configuration not stated)	-	.	-	.	-	?
